This is an account of results in PubChem BioAssay AID504332 (National Center for Advancing Translational Sciences (NCATS), 2011).

Structures are written as SMILES. The campaign covered roughly 350,000 compounds. About 31,000 (8.9%) were called active. Where a call stands in place of a potency, no number is given. Roughly 15% stayed inconclusive and do not appear here. This is one part of a sample in which actives are shown more often than they occur. Unmarked numbers belong to inactive results. Calls come from the whole dose curve; as a rule, active = well fitted inhibition curve with a large enough effect; inconclusive = small, poorly fitted or top-dose-only effect; inactive = no such curve, though single readings can be large or run the other way.
Potency is the fitted concentration of half-maximal effect.

Chain of Histone-lysine N-methyltransferase EHMT2 (Homo sapiens) (Q96KQ7 913-1193 limits assumed): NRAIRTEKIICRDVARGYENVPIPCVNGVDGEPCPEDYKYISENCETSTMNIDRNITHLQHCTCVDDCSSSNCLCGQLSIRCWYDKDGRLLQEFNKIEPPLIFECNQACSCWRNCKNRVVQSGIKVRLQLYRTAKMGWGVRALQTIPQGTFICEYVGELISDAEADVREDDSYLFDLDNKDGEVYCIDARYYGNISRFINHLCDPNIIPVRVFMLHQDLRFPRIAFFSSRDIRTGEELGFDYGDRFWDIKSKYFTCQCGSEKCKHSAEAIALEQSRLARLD

The experiment has as its target Histone-lysine N-methyltransferase EHMT2 (Homo sapiens) (UniProt Q96KQ7). The experiment in a line: qHTS Assay for Inhibitors of Histone Lysine Methyltransferase G9a. Note: nearly all actives have a fitted effect of over 75% in size. Conditions: G9a H3K9 monomethylation, AlphaScreen, 2 h; series mostly up to 59 µM. In outline: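 AlphaScreen detection with an anti-monomethyl H3K9 antibody quantified product after a 2 h room-temperature reaction containing 500 nM biotinylated H3K9 peptide, 20 µM SAM and 20 nM enzyme, which had been preincubated 15 min with compound.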
(Quantitative high-throughput screening tests each substance at several concentrations.)
Turning to `CC(C)c1nnc(NC(=O)C2CC(=O)N(CCc3ccc(F)cc3)C2)s1` (stereo unspecified), the Potency result was “inactive”. As to `COc1ccc(OC)c(Nc2nc(-c3ccc(O)c(O)c3)cs2)c1`, the Potency is 3.98 µM (active). Regarding `O=C(Cc1cccs1)Nc1nnc(SCc2ccc(F)cc2)s1`, the Potency entry was “inactive”.

Consider `O=C(Cn1c(=O)n(-c2ccc(F)cc2)c(=O)c2sccc21)Nc1cccc(C(F)(F)F)c1`, for which the Potency entry was “inactive”. In the case of `CCOC(=O)C1CCN(C(=O)CSc2c3c(nc4ccc(Cl)cc24)CCCC3)CC1`, the Potency result was “inactive”. Regarding `CCCCN(C)c1ccc([N+](=O)[O-])cc1`, the Potency entry is “inactive”. Same read-out and setting: for `Cc1ccc(C(=O)Nc2nc(-c3ccccc3)ns2)cc1` the value was “inactive”; for `Cc1nn(C(C)C(=O)Nc2ccc(C(C)C)cc2)c(=O)c2c1sc1ccccc12` (stereo unspecified), “inactive”. Same read-out and setting: for `Cc1c2cnn(-c3ccccc3)c(=O)c2c(C)n1C(C)C(=O)Nc1ccc(Br)cc1F` (stereo unspecified) the value was “inactive”. As for `COc1ccc(C)cc1NC(=O)C(=O)NCCc1sc(-c2cccc(C)c2)nc1C`, the Potency entry is “inactive”.

Take `CCN(CC)S(=O)(=O)c1cc([N+](=O)[O-])ccc1N=Nc1c(O)n(C)c2ccccc12`: the Potency result is “inactive”. Take `CCOc1ccc(N2CC(C(=O)NCc3ccccn3)CC2=O)cc1` (stereo unspecified): the activity, negative = inhibition is -6.32% [at 102 µM]. As for `O=c1c(-c2ccccc2Cl)c[nH]n1-c1ccccc1`, the Potency result was “inactive”.

In the case of `c1ccc(CN2CCC(N=C3NN=C(c4ccc5c(c4)OCCO5)CS3)CC2)cc1`, the activity, negative = inhibition is -3.44% [at 12.7 µM].

As for `CCOc1ccc(CNC(=O)c2ccc(CS(=O)c3ccccc3)o2)cc1` (stereo unspecified), the Potency result is “inactive”.

For the molecule `Cc1nc2nc(SCC(=O)c3ccccc3)[nH]c2cc1Br`, the activity, negative = inhibition was -7.31% [at 102 µM]. As to `CC(C)C(=O)NCC(c1cccs1)S(=O)(=O)c1ccc(F)cc1` (stereo unspecified), the Potency result was “inactive”.

For the molecule `CCOc1ccc(S(=O)(=O)c2cn(Cc3ccc(OC)cc3)c3ccc(F)cc3c2=O)cc1`, the Potency entry was “inactive”. Take `CCCCn1c(N)c(N(CCOC)C(=O)c2cccc(OCc3ccccc3)c2)c(=O)[nH]c1=O`: the Potency result is “inactive”. Take `Cc1noc(/C=C/c2ccco2)c1S(=O)(=O)N1CCC(C(=O)N2CCc3ccccc32)CC1`: the Potency was 44.7 µM (active). With `CN(C)S(=O)(=O)N1CCN(c2ccc([N+](=O)[O-])cc2)CC1`, the activity, negative = inhibition was -2.69% [at 102 µM]. For the molecule `Cc1nnc(SCC(=O)Nc2ccc(S(=O)(=O)Nc3ccc(Cl)nn3)cc2)s1`, the Potency was 79.4 µM (active).

`Cc1ccc(C(=O)Nc2c(C(=O)NC(C)(C)C)oc3ccccc23)cc1`: the Potency result was “inactive”. Take `COc1ccc(Cn2c(=O)c3oc4ccccc4c3n(CC(=O)Nc3ccc(F)cc3F)c2=O)cc1`: the Potency entry is “inactive”. As to `CC1CCN(c2nc3ccc(C(=O)N4CCN(c5ccccc5)CC4)cc3s2)CC1`, the Potency entry was “inactive”. In the case of `S=C(NCc1ccco1)Nc1ccc2c(c1)OCCO2`, the Potency is 44.7 µM (active).

With `COCCCNC(=S)N(CCN(C)C)Cc1cc2cc3c(cc2[nH]c1=O)OCCO3`, the Potency is 35.5 µM (active).

With `Cc1ccc(/C=C2\SC(=S)N(CCC(=O)Nc3ccc(O)cc3)C2=O)cc1`, the Potency entry was “inactive”.

With `CCOC(=O)C1CCCN(C(=O)c2ccc(C)c(S(=O)(=O)N3CCCCC3)c2)C1` (stereo unspecified), the activity, negative = inhibition is 38.4% [at 12.7 µM]. `CCOC(=O)C1(Cc2ccccc2C)CCCN(C(=O)CN2C(=O)CSC2=O)C1` (stereo unspecified): the Potency entry was “inactive”.

On to `Cc1ccc(/C=N/NC(=S)NC2CCCCC2)o1`, for which the Potency is 50.1 µM (active). For `CCN(CC)CCn1c2c(c(SCC(=O)Nc3ccc(C(C)C)cc3)nc1=O)CCC2`, the Potency result was “inactive”.

On to `O=C1C(Cl)=C(N2CCOCC2)C(=O)N1c1ccccc1`, for which the activity, negative = inhibition is 3.23% [at 2.33 µM]. `CN1CCN(CCC(=O)N/N=C/C=C2\N(C)c3ccccc3C2(C)C)CC1`: the Potency was 31.6 µM (active). Consider `O=c1cc(CO)oc(C(Nc2cccc([N+](=O)[O-])c2)c2ccccn2)c1O` (stereo unspecified), for which the Potency was 0.794 µM (active). The same measure, in the same setting: for `O=C(CCNS(=O)(=O)c1ccccc1)NCCSc1ccc(Br)cc1` the value was “inactive”; for `CCCC(=O)Nc1ncnc2c1ncn2[C@@H]1O[C@@H]2OP(=O)(O)OC[C@H]2[C@H]1OC(=O)CCC`, “inactive”; for `CCC(=O)Nc1c(C(=O)N2CCN(c3ccc(F)cc3)CC2)oc2ccccc12`, “inactive”.

As for `CCCC(=O)NC(=S)Nc1ccc(CN2CCOCC2)cc1`, the Potency result was “inactive”. Same read-out and setting: under `COc1ccccc1C1/C(=C(/O)c2ccc(C)cc2)C(=O)C(=O)N1Cc1ccco1` (stereo unspecified) stands “inactive”. On to `Cc1ccc(C(=O)CSc2nc(-c3ccccc3)nc3c2CCCC3)c(C)c1`, for which the Potency entry is “inactive”.

In the case of `O=C(CCc1cn(Cc2ccc(F)cc2)c2ccccc12)NC1CCCCC1`, the Potency entry is “inactive”. On to `CCOc1ccc(S(=O)(=O)Nc2ccc(OC)nc2)cc1`, for which the Potency entry is “inactive”. Same read-out and setting: for `COc1cccc(N2CC(NC(=O)c3ccc4ccccc4c3)CC2=O)c1` (stereo unspecified) the value was “inactive”; for `Cc1cc(/C=C2/SC(=O)N(CC(=O)N3CCCC3)C2=O)c(C)n1C`, 50.1 µM (active); for `CCCCN(C)CCCNC(=O)c1cc(-c2cccs2)nc2ccccc12`, “inactive”.

As to `COc1cc(NC(=O)c2noc3c2CSc2ccccc2-3)cc(OC)c1OC`, the Potency is 1.78 µM (active). Turning to `Cc1ccc(-c2nn(CCC(=O)Nc3ccc(OC(F)(F)F)cc3)c(=O)c3ccccc23)cc1`, the Potency result is “inactive”.

For the molecule `COc1ccc(C(=O)OCC(=O)c2ccc(Cl)s2)c(OC)c1OC`, the Potency entry is “inactive”.

Regarding `O=C(CSc1nnc(-c2ccncc2)n1C1CCCCC1)Nc1ccccc1`, the Potency result was “inactive”. As to `CC(=O)c1c(C)[nH]c(C(=O)COC(=O)CCOc2ccc(C)cc2)c1C`, the Potency entry is “inactive”.

On to `CC(=O)c1ccc(NC(=O)c2nc(-c3ccc(C)cc3)n3c2CCCCC3)cc1`, for which the Potency result was “inactive”. For `C=CCN1C(=O)c2ccc(C(=O)N3CCC(C(=O)OCC)CC3)cc2C1=O`, the Potency entry is “inactive”. In the case of `COc1ccccc1CNC(=O)C(Cc1ccccc1)NS(=O)(=O)c1ccc2c(c1)oc(=O)n2C` (stereo unspecified), the Potency entry is “inactive”. Consider `O=C(NC1CCCCC1)c1ccc(-c2ccc(Cl)cc2)o1`, for which the Potency is 44.7 µM (active). Regarding `Cc1ccc(-c2c3c(=O)n(C)c(=O)n(C)c3cn2-c2ccccc2O)cc1`, the Potency is 31.6 µM (active). As for `COc1cccc(CNC(=O)C(NS(=O)(=O)c2ccc3nc(C)sc3c2)C(C)C)c1` (stereo unspecified), the Potency result was “inactive”. `O=C(Nc1ccc2c(c1)OCO2)C1CC1(Cl)Cl` (stereo unspecified): the activity, negative = inhibition was 2.4% [at 12.7 µM]. As for `Cc1ccc(C(=O)O)cc1-c1ccc(/C=C2\SC(=O)N(CC(=O)Nc3ccc4c(c3)OCO4)C2=O)o1`, the Potency is 15.8 µM (active). As for `Cc1cccc(NC(=S)NCCc2ccc(Cl)cc2)c1C`, the activity, negative = inhibition is -4.68% [at 102 µM].

On to `CN1C(=O)c2ccccc2Sc2ccc(NC(=O)Cc3ccc(Cl)cc3)cc21`, for which the Potency result is “inactive”.
